Results as given in publication PMC11006913.
Substitutions are numbered along the chain they refer to.

What was measured:
Assay in all cases: PBM; 200 nM protein, PBS
Details in all cases: dsDNA, one strand shown
SIX6 [1] = molecular target: T1, SIX6 (Homo sapiens, UniProt O95475 114-200, L167I)
T1 sequence: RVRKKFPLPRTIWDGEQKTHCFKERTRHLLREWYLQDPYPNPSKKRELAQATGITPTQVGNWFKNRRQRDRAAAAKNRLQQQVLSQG

SIX6 [2] = molecular target: T2, SIX6 (Homo sapiens, UniProt O95475 114-200, L143V)
T2 sequence: T1 sequence with L30V, I54L

SIX6 [3] = molecular target: T3, SIX6 (Homo sapiens, UniProt O95475 114-200, H141N)
T3 sequence: T1 sequence with H28N, I54L

SIX6 [4] = molecular target: T4, SIX6 (Homo sapiens, UniProt O95475 114-200, T165P)
T4 sequence: T1 sequence with T52P, I54L

SIX6 [5] = molecular target: T5, SIX6 (Homo sapiens, UniProt O95475 114-200, L167M)
T5 sequence: T1 sequence with I54M

SIX6 [6] = molecular target: T6, SIX6 (Homo sapiens, UniProt O95475 114-200, L143M)
T6 sequence: T1 sequence with L30M, I54L

SIX6 [7] = molecular target: T7, SIX6 (Homo sapiens, UniProt O95475 114-200, L143I)
T7 sequence: T1 sequence with L30I, I54L

SIX6 [8] = molecular target: T8, SIX6 (Homo sapiens, UniProt O95475 114-200, T165G)
T8 sequence: T1 sequence with T52G, I54L

SIX6 [9] = molecular target: T9, SIX6 (Homo sapiens, UniProt O95475 114-200, T139Q)
T9 sequence: T1 sequence with T26Q, I54L

SIX6 [10] = molecular target: T10, SIX6 (Homo sapiens, UniProt O95475 114-200, T165A)
T10 sequence: T1 sequence with T52A, I54L

SIX6 [11] = molecular target: T11, SIX6 (Homo sapiens, UniProt O95475 114-200, L167V)
T11 sequence: T1 sequence with I54V

SIX6 [12] = molecular target: T12, SIX6 (Homo sapiens, UniProt O95475 114-200)
T12 sequence: T1 sequence with I54L

SIX6 [13] = molecular target: T13, SIX6 (Homo sapiens, UniProt O95475 114-200, T165I)
T13 sequence: T1 sequence with T52I, I54L

Sequence	binding signal (SIX6 [1])	binding signal (SIX6 [2])	binding signal (SIX6 [3])	binding signal (SIX6 [4])	binding signal (SIX6 [5])	binding signal (SIX6 [6])	binding signal (SIX6 [7])	binding signal (SIX6 [8])	binding signal (SIX6 [9])	binding signal (SIX6 [10])	binding signal (SIX6 [11])	binding signal (SIX6 [12])	binding signal (SIX6 [13])
GATACCCC	11.5 upbm affinity estimate (log intensity, higher = more binding, comparable within an allelic series)	10.4 upbm affinity estimate (log intensity, higher = more binding, comparable within an allelic series)	11.5 upbm affinity estimate (log intensity, higher = more binding, comparable within an allelic series)	9.41 upbm affinity estimate (log intensity, higher = more binding, comparable within an allelic series)	11 upbm affinity estimate (log intensity, higher = more binding, comparable within an allelic series)	11.2 upbm affinity estimate (log intensity, higher = more binding, comparable within an allelic series)	10.5 upbm affinity estimate (log intensity, higher = more binding, comparable within an allelic series)	11.6 upbm affinity estimate (log intensity, higher = more binding, comparable within an allelic series)	11.4 upbm affinity estimate (log intensity, higher = more binding, comparable within an allelic series)	11.3 upbm affinity estimate (log intensity, higher = more binding, comparable within an allelic series)	11.2 upbm affinity estimate (log intensity, higher = more binding, comparable within an allelic series)	11.3 upbm affinity estimate (log intensity, higher = more binding, comparable within an allelic series)	11.2 upbm affinity estimate (log intensity, higher = more binding, comparable within an allelic series)
ATACACCA	10.4 upbm affinity estimate (log intensity, higher = more binding, comparable within an allelic series)	10.1 upbm affinity estimate (log intensity, higher = more binding, comparable within an allelic series)	10.6 upbm affinity estimate (log intensity, higher = more binding, comparable within an allelic series)	9.67 upbm affinity estimate (log intensity, higher = more binding, comparable within an allelic series)	10.2 upbm affinity estimate (log intensity, higher = more binding, comparable within an allelic series)	10.4 upbm affinity estimate (log intensity, higher = more binding, comparable within an allelic series)	10.2 upbm affinity estimate (log intensity, higher = more binding, comparable within an allelic series)	10.8 upbm affinity estimate (log intensity, higher = more binding, comparable within an allelic series)	10.8 upbm affinity estimate (log intensity, higher = more binding, comparable within an allelic series)	10.6 upbm affinity estimate (log intensity, higher = more binding, comparable within an allelic series)	10.2 upbm affinity estimate (log intensity, higher = more binding, comparable within an allelic series)	10.5 upbm affinity estimate (log intensity, higher = more binding, comparable within an allelic series)	10.5 upbm affinity estimate (log intensity, higher = more binding, comparable within an allelic series)
ACGGGCGG	8.9 upbm affinity estimate (log intensity, higher = more binding, comparable within an allelic series)	8.8 upbm affinity estimate (log intensity, higher = more binding, comparable within an allelic series)	8.96 upbm affinity estimate (log intensity, higher = more binding, comparable within an allelic series)	8.88 upbm affinity estimate (log intensity, higher = more binding, comparable within an allelic series)	8.9 upbm affinity estimate (log intensity, higher = more binding, comparable within an allelic series)	8.96 upbm affinity estimate (log intensity, higher = more binding, comparable within an allelic series)	8.91 upbm affinity estimate (log intensity, higher = more binding, comparable within an allelic series)	9.03 upbm affinity estimate (log intensity, higher = more binding, comparable within an allelic series)	9.17 upbm affinity estimate (log intensity, higher = more binding, comparable within an allelic series)	9.02 upbm affinity estimate (log intensity, higher = more binding, comparable within an allelic series)	8.77 upbm affinity estimate (log intensity, higher = more binding, comparable within an allelic series)	8.94 upbm affinity estimate (log intensity, higher = more binding, comparable within an allelic series)	8.98 upbm affinity estimate (log intensity, higher = more binding, comparable within an allelic series)
GCGTATCA	11.3 upbm affinity estimate (log intensity, higher = more binding, comparable within an allelic series)	10.2 upbm affinity estimate (log intensity, higher = more binding, comparable within an allelic series)	11.1 upbm affinity estimate (log intensity, higher = more binding, comparable within an allelic series)	9.54 upbm affinity estimate (log intensity, higher = more binding, comparable within an allelic series)	10.5 upbm affinity estimate (log intensity, higher = more binding, comparable within an allelic series)	11.2 upbm affinity estimate (log intensity, higher = more binding, comparable within an allelic series)	10.3 upbm affinity estimate (log intensity, higher = more binding, comparable within an allelic series)	11.3 upbm affinity estimate (log intensity, higher = more binding, comparable within an allelic series)	11.2 upbm affinity estimate (log intensity, higher = more binding, comparable within an allelic series)	11.3 upbm affinity estimate (log intensity, higher = more binding, comparable within an allelic series)	10.9 upbm affinity estimate (log intensity, higher = more binding, comparable within an allelic series)	11.1 upbm affinity estimate (log intensity, higher = more binding, comparable within an allelic series)	11.1 upbm affinity estimate (log intensity, higher = more binding, comparable within an allelic series)
GCCTTCGC	8.84 upbm affinity estimate (log intensity, higher = more binding, comparable within an allelic series)	9.04 upbm affinity estimate (log intensity, higher = more binding, comparable within an allelic series)	8.95 upbm affinity estimate (log intensity, higher = more binding, comparable within an allelic series)	9.09 upbm affinity estimate (log intensity, higher = more binding, comparable within an allelic series)	8.82 upbm affinity estimate (log intensity, higher = more binding, comparable within an allelic series)	9.06 upbm affinity estimate (log intensity, higher = more binding, comparable within an allelic series)	8.98 upbm affinity estimate (log intensity, higher = more binding, comparable within an allelic series)	8.83 upbm affinity estimate (log intensity, higher = more binding, comparable within an allelic series)	8.96 upbm affinity estimate (log intensity, higher = more binding, comparable within an allelic series)	8.83 upbm affinity estimate (log intensity, higher = more binding, comparable within an allelic series)	8.91 upbm affinity estimate (log intensity, higher = more binding, comparable within an allelic series)	8.85 upbm affinity estimate (log intensity, higher = more binding, comparable within an allelic series)	8.83 upbm affinity estimate (log intensity, higher = more binding, comparable within an allelic series)
